Measles CPE = protection of cells from measles virus; actives 1.5% (n = 140,000); Measles virus-infected cells, CPE protection, absorbance; protection (pct of control), % at 4 µM; in the data active = protection mostly above about 24%, no sharp cut-off; inactive = mostly below about 26%
CYP2C19 act = increases human CYP2C19 enzyme activity | recombinant CYP2C19, luciferin-H EGE luminescence; active compounds read high; 0 = fully inhibited enzyme, 1 = untreated enzyme | 96,000 tested, under 10 active | P33261 | activation factor at 5 µM | AID 1025;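 active = activation factor of at least 2 at 5 µM in the primary screen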;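 also: 0 = wells with 2.5 mM tranylcypromine and 1 = vehicle-only wells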
Target sequence (P33261 whole entry, looked up): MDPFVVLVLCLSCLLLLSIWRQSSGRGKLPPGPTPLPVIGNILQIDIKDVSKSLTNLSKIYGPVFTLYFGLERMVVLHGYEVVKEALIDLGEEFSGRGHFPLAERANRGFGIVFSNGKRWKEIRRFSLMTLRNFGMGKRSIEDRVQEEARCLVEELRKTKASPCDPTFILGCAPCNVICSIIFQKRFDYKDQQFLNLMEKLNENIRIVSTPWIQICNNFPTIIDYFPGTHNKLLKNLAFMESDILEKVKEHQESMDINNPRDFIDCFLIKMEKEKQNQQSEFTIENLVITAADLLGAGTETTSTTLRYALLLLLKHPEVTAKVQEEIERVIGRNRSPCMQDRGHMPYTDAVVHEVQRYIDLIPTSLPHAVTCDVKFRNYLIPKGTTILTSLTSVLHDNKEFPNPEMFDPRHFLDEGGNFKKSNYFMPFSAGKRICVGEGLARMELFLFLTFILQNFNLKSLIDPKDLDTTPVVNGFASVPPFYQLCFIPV
CYP2C19 inh = inhibitors of human CYP2C19. actives 21% (n = 96,000). inhibition, % at 5 µM. CYP2C19 Supersomes, luciferin-H EGE luminescence, 30 min. P33261;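 active = CYP2C19 inhibition above a set limit at 5 µM in the primary screen, cut at about 50% in these data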;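 also: plate controls were negative control wells for no effect and 2.5 mM tranylcypromine positive control for full effect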
CYP2C9 activ = increases human cytochrome P450 2C9 activity; activation factor at 5 µM; recombinant CYP2C9, luciferin-H conversion, luminescence; active compounds read high; factor 1 = untreated enzyme, 0 = blocked; actives 1.4% (n = 96,000); AID 1024; P11712;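 active = activation factor of 2 or more for CYP2C9 at a 5 µM dose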;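 also: 0 = sulfaphenazole-blocked wells and 1 = vehicle-only wells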
CYP2C9 inh = blocks human cytochrome P450 2C9. CYP2C9 Supersomes, luciferin-H conversion, luminescence. inhibition, % at 5 µM. actives 20% (n = 96,000). AID 777;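 active = blocking of liver enzyme CYP2C9 beyond about 50% at 5 µM, limit read from the data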
Active calls of the source: *; i = inactive; . = not tested or not shown. A selection: hits, their analogues and other compounds. The true share with any hit is near 22%.

SMILES	Measles CPE	CYP2C19 act	CYP2C19 inh	CYP2C9 activ	CYP2C9 inh
CCOC(=O)c1nn(-c2ccc(C)cc2)cc1C(=O)c1ccccc1	5	0.3	66*	0.6	43
Cc1cc2nn(-c3cccc4ccccc34)nc2cc1N	8	0.7	31	0.4	58*
Cn1c(OCc2cccnc2)nc2c1c(=O)n(Cc1ccc(Br)cc1)c(=O)n2C	14	0.3	68*	0.3	68*
O=c1oc2ccccc2c2c1ncn2CCN1CCOCC1	7	0.5	50*	1.1	-14
c1ccc(OCCCn2nnc(-c3cccnc3)n2)cc1	3	0.5	51*	0.5	45
Cc1ccc2c(c1)c1c3n2CCCN(Cc2ccccc2)C3CCC1 (centres undefined)	5	0.4	61*	0.7	32
CCCSc1nc(N2CCOCC2)c2c(c1C#N)CC(C)(C)SC2	11	0.7	35	0.3	66*
CC(=O)c1cc2c(cc1NC(=O)c1cc(C)nn1-c1ccccc1)OCO2	5	.	.	.	.
CCOC(=O)N1CCN(S(=O)(=O)c2cccc3cccnc23)CC1	21	0.1	91*	3.3*	-230
CC(C)(C)c1ccc(CSc2nnc(-c3ccccn3)n2Cc2ccco2)cc1	12	0.3	73*	0.1	93*
CC(=O)c1ccc(NC(=O)c2ccc(S(=O)(=O)N3CCCC3)cc2)cc1	17	1	0	1	1
O=C(CSc1nc(-c2ccco2)cc(C(F)(F)F)n1)N1CCCc2ccccc21	1	.	.	.	.
CCOC(=O)c1c(NC(=O)c2ccc(N3C(=O)C4C5C=CC(C5)C4C3=O)cc2)sc2c1CCCC2 (centres undefined)	6	0.9	14	0.3	66*
O=C(Cc1ccccc1)NC(Nc1ccccc1)C(Cl)(Cl)Cl (centres undefined)	7	0.2	82*	0.3	73*
O=C(Nc1ccc(Cc2ccncc2)cc1)C1CCC(N2C(=O)C3CC=CCC3C2=O)CC1 (centres undefined)	6	0.4	58*	0.3	67*
CCc1nc(NCC2CCCN2CC)c2nnn(Cc3ccccc3F)c2n1 (centres undefined)	6	1	-2	1.1	-9
CCCN(CCC)c1nc(NC2CCN(C(=O)OCC)CC2)nc(OC)n1	18	0.7	31	0.5	49
CCOC(=O)c1c(COC(=O)c2ccco2)nc2ccccc2[n+]1[O-]	4	0.9	14	0.8	19
COc1ccc(CN(C)CC(=O)Nc2cc(OC)c([N+](=O)[O-])cc2C)c(OC)c1	16	.	.	.	.
CCCCNC(=O)OCCNC(=O)Oc1cccc(C)c1	15	0.9	9	1	-3
Cc1cc(NC(=O)CSc2nc3sc4c(c3c(=O)n2C)CCCC4)no1	33*	1	2	0.8	16
CCOC(=O)CN(Cc1sccc1C)C(=O)Nc1ccc(OC)cc1OC	3	.	.	.	.
CC(C)NC(=S)N(C)C1(c2ccccc2Cl)CCCCC1=O (centres undefined)	21	.	.	.	.
CCCCNC(=O)C1CC(c2cccc([N+](=O)[O-])c2)=NO1 (centres undefined)	7	1	0	2*	-99
CC1CCN(C(c2ccc(N(C)C)cc2)c2nnnn2Cc2ccc(F)cc2)CC1 (centres undefined)	11	0.7	26	1.1	-7
SMILES	Measles CPE	CYP2C19 act	CYP2C19 inh	CYP2C9 activ	CYP2C9 inh
CCCNC(=O)NC(=O)CSc1nc2ccccc2n1CC(C)C	26	0.1	88*	0.5	53*
Cc1ccc(S(=O)(=O)N(C)CCCC(=O)Nc2cccc3ccccc23)cc1	17	.	.	.	.
Cc1ccnc(NC(=O)C2CCC(CNc3c(N4CCCC4)c(=O)c3=O)CC2)c1 (centres undefined)	0	0.8	20	0.8	17
O=C(OCc1nnc(-c2ccccc2)o1)c1cn(-c2ccccc2)nc1-c1ccccc1	12	0.5	55*	0.1	91*
CCOC(=O)C(Sc1cc(C)nc(N)n1)C(C)=O (centres undefined)	5	1.1	-8	1	3
CCN(CC)S(=O)(=O)c1ccc2c(c1)nc(SCC(=O)N1CCCCCC1)n2-c1ccc(OC)cc1	5	0.9	14	0.2	81*
COc1cc(S(=O)(=O)N2CCN(Cc3ccccc3)CC2)ccc1Br	14	0.7	35	1.4	-38
COc1ccccc1NC(=O)CN1CCN(CC(=O)Nc2ccc(F)cc2)CC1	2	0.1	88*	0.7	26
NS(=O)(=O)c1ccc(CCNC(=O)C2Cc3ccccc3CN2C(=O)c2ccco2)cc1 (centres undefined)	22	0.9	14	0.8	23
CCOc1ncccc1C(=O)OCc1c(Cl)cccc1Cl	11	.	.	.	.
Cc1cc(C)n(CC(O)COc2cccc(OCC(O)Cn3nc(C)cc3C)c2)n1 (centres undefined)	1	0.5	48	0.7	29
O=C(CSc1nc2ccccc2s1)Nn1cnnc1	16	0.2	76*	0	96*
CCCCN1C(=O)C(NC(C)=O)c2cc(Br)ccc21 (centres undefined)	14	0.2	79*	0.8	24
CC1=C(C(=O)N2CCOCC2)C(c2ccccc2F)C2=C(CCCC2=O)N1 (centres undefined)	7	0.9	10	1	-4
CCOC(=O)c1ccc(NC(=O)c2ccc(NS(C)(=O)=O)cc2)cc1	7	1	-1	0.9	6
COc1ccccc1C1CC(=O)Nc2cc3c(cc21)OCCO3 (centres undefined)	2	0.7	33	0.3	74*
Cc1ccc(C)c(C(=O)CN2C(=O)NC3(CCC(C)CC3)C2=O)c1 (centres undefined)	18	.	.	.	.
O=C(/C=C/c1ccc2c(c1)OCO2)Nc1nc(-c2ccccc2)cs1	7	0.4	59*	0.3	74*
COc1ccc(N(CC(=O)NCc2ccccc2OC)S(=O)(=O)c2c(C)nn(C)c2C)cc1	7	0.3	66*	0.1	94*
Nc1c(C(=O)OCC2CCCO2)c2nc3ccccc3nc2n1C1CCCCC1 (centres undefined)	6	0.9	7	1.1	-7
CCN(CC)S(=O)(=O)c1ccc(NS(=O)(=O)c2ccc(C)c(C)c2)cc1	3	0	98*	0	99*
O=C(c1cccn2c(=O)c3cc(Cl)ccc3nc12)N1CCOCC1	5	0.8	17	0.8	23
O=[n+]1cc(-c2ccc(Br)cc2)n([O-])c2c1CCC2	6	.	.	.	.
CCCCn1nc(C(=O)Oc2ccc3c(C)cc(=O)oc3c2)c2ccccc2c1=O	9	.	.	.	.
CCOc1cc(-c2nc(-c3ccncc3)no2)cc(OCC)c1OCC	11	0.4	61*	0.2	77*
SMILES	Measles CPE	CYP2C19 act	CYP2C19 inh	CYP2C9 activ	CYP2C9 inh
COc1ccc(OC)c(CN2CCN(C(=O)c3cccc4ccccc34)CC2)c1	26	0.4	55*	1.4	-37
CCn1c(SCC(=O)Nc2ccc(C(C)=O)cc2)nc2ccccc21	5	1.1	-8	1.1	-15
CCOc1ccc(NC(=O)CSc2nc3c(c(=O)n2C)SC(C)C3)cc1 (centres undefined)	11	0.9	11	0.5	47
COC(=O)c1ccc(C(C(=O)NCc2ccccc2)N(Cc2cccs2)C(=O)c2cnccn2)cc1 (centres undefined)	9	0.9	7	0.7	32
COc1ccc2[nH]c(=O)c(CN(C(=O)c3ccncc3)C(C)(C)C)cc2c1	6	1	-1	0.8	21
Fc1ccc(C2C3=C(Nc4ncnn42)c2ccccc2OC3c2ccncc2)cc1 (centres undefined)	10	0.1	93*	0.2	77*
CC1/C(=N/O)CC(c2ccccc2)N(C)C1c1ccccc1 (centres undefined)	11	.	.	.	.
